According to PubChem BioAssay (EPA / NIEHS):
Values joined by “and” are separate entries in the source; they are usually repeats but may differ in a detail not shown here. Identical values can stand only once. More than one record can exist for a structure, and the calls need not agree. Active and inactive are the calls of the source. How the source made its calls: active means hit-call score of the fitted dose curve at least 0.9, where 1 is the maximum; inactive means score below 0.9.

Key:
Conditions in all cases: mRNA level, 48 h; actives raise or lower the signal
[1] = read-out: Glutathione S-transferase M3 (GSTM3), GSTM3 (gene 2947); test: LTEA_HepaRG_GSTM3: Life Technologies and Expression Analysis (LTEA) Assay for Glutathione S-transferase M3 (GSTM3) using HepaRG (AID 2283501)
In short: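 Expression of GSTM3 is determined by qRT-PCR in human liver HepaRG cells treated 48 h with an 8-point half-log range from 100 uM in 0.5% DMSO.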

[2] = read-out: Heat shock 70 kDa protein 1 (HSPA1A), gene 3303; test: LTEA_HepaRG_HSPA1A: Life Technologies and Expression Analysis (LTEA) Assay for Heat shock 70 kDa protein 1 (HSPA1A) using HepaRG (AID 2283502)
In short: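 Differentiated human HepaRG cells in serum-free induction medium were exposed in duplicate for 48 h to eight concentrations (top 100 uM, half-log steps, 0.5% DMSO). HSPA1A mRNA was quantified by qRT-PCR, normalized to ACTB, GAPDH and POLR2A, and fitted bidirectionally against DMSO.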

[3] = read-out: Hypoxia-inducible factor 1-alpha (Homo sapiens) (UniProt Q16665); test: LTEA_HepaRG_HIF1A: Life Technologies and Expression Analysis (LTEA) Assay for Hypoxia-inducible factor 1 (HIF1A) Trancription factor using HepaRG (AID 2283503);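 further: HIF1A transcript by TaqMan qRT-PCR normalized to ACTB GAPDH and POLR2A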
In short: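 HepaRG, 48 h exposure, 8-pt half-log series from 100 uM, 0.5% DMSO vehicle, duplicates. Readout: HIF1A transcript by qRT-PCR (Fluidigm array), housekeeping-normalised. Bidirectional curve fit vs DMSO baseline.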

[4] = read-out: 3-Hydroxy-3-Methylglutaryl-CoA Synthase 2 (HMGCS2), HMGCS2 (gene 3158); test: LTEA_HepaRG_HMGCS2: Life Technologies and Expression Analysis (LTEA) Assay for 3-Hydroxy-3-Methylglutaryl-CoA Synthase 2 (HMGCS2) using HepaRG (AID 2283504)
In short: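 This steatosis marker was read as HMGCS2 mRNA change in HepaRG cells treated 48 h with up to 100 uM chemical. Normalisation used housekeeping genes; activity in either direction was fitted relative to 0.5% DMSO vehicle.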

[5] = read-out: HGF (gene 3082); test: LTEA_HepaRG_HGF: Life Technologies and Expression Analysis (LTEA) Assay for Hepatocyte Growth Facto (HGF) using HepaRG (AID 2283505)
In short: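 Using HepaRG monolayers kept in 0.5% DMSO, chemicals were tested in duplicate over eight half-log concentrations from 100 uM for 48 h. Endpoint: HGF mRNA change relative to DMSO, normalized to ACTB/GAPDH/POLR2A.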

[6] = read-out: Insulin Like Growth Factor 1 (IGF1), IGF1 (gene 3479); test: LTEA_HepaRG_IGF1: Life Technologies and Expression Analysis (LTEA) Assay for Insulin Like Growth Factor 1 (IGF1) using HepaRG (AID 2283506)
In short: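 Differentiated human HepaRG cells were dosed for 48 h in serum-free induction medium with 0.5% DMSO, eight half-log concentrations up to 100 uM, in duplicate. IGF1 mRNA was quantified by qRT-PCR normalized to ACTB, GAPDH, POLR2A; bidirectional fitting versus DMSO.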

[7] = read-out: Intercellular Adhesion Molecule 1 (ICAM1), ICAM1 (gene 3383); test: LTEA_HepaRG_ICAM1: Life Technologies and Expression Analysis (LTEA) Assay for Intercellular Adhesion Molecule 1 (ICAM1) using HepaRG (AID 2283507)
In short: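 Using the human liver line HepaRG, compounds are tested in duplicate over 48 h at concentrations up to 100 uM. Expression is determined by TaqMan qRT-PCR, normalized to endogenous controls, and analysed relative to 0.5% DMSO vehicle.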

[8] = read-out: Interleukin 6 (IL6), IL6 (gene 3569); test: LTEA_HepaRG_IL6: Life Technologies and Expression Analysis (LTEA) Assay for Interleukin 6 (IL6) using HepaRG (AID 2283509)
In short: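 HepaRG cells exposed in duplicate for 48 h to eight half-log concentrations, top 100 uM, in 0.5% DMSO serum-free induction medium. mRNA measured by qRT-PCR, normalized to ACTB, GAPDH and POLR2A. Bidirectional fit versus DMSO.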

[9] = read-out: Interleukin 6 Receptor (IL6R), IL6R (gene 3570); test: LTEA_HepaRG_IL6R: Life Technologies and Expression Analysis (LTEA) Assay for Interleukin 6 Receptor (IL6R) using HepaRG (AID 2283510)
In short: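 Differentiated human HepaRG cells, plated 48 h then switched to serum-free induction medium, were dosed in duplicate for 48 h at eight half-log concentrations up to 100 uM in 0.5% DMSO. IL6R mRNA quantified by qRT-PCR, normalized to ACTB/GAPDH/POLR2A; bidirectional fit versus DMSO.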

[10] = read-out: Potassium channel subfamily K member 1 (KCNK1), KCNK1 (gene 3775); test: LTEA_HepaRG_KCNK1: Life Technologies and Expression Analysis (LTEA) Assay for Potassium channel subfamily K member 1 (KCNK1) using HepaRG (AID 2283511)
In short: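 Differentiated HepaRG cells, 48 h exposure in serum-free induction medium with 0.5% DMSO; 8 concentrations, half-log from 100 uM, duplicate. KCNK1 mRNA by qRT-PCR, normalized to ACTB, GAPDH, POLR2A; bidirectional fit vs DMSO.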

[11] = read-out: Keratin 19 (KRT19), KRT19 (gene 3880); test: LTEA_HepaRG_KRT19: Life Technologies and Expression Analysis (LTEA) Assay for Keratin 19 (KRT19) using HepaRG (AID 2283512)
In short: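 Readout is qRT-PCR of KRT19 mRNA, normalized to ACTB, GAPDH and POLR2A, from HepaRG cells treated 48 h with eight-point half-log dilutions topping at 100 uM. Activity in either direction is scored relative to 0.5% DMSO vehicle.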

[12] = read-out: Lipase C (LIPC), LIPC (gene 3990); test: LTEA_HepaRG_LIPC: Life Technologies and Expression Analysis (LTEA) Assay for Lipase C (LIPC) using HepaRG (AID 2283514)
In short: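 HepaRG cells, 48 h after plating, treated in duplicate for 48 h in serum-free induction medium over 8 half-log concentrations from 100 uM, 0.5% DMSO. LIPC mRNA by TaqMan qRT-PCR normalized to ACTB/GAPDH/POLR2A; bidirectional fit versus DMSO.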

[13] = read-out: Lipoprotein lipase (LPL), LPL (gene 4023); test: LTEA_HepaRG_LPL: Life Technologies and Expression Analysis (LTEA) Assay for Lipoprotein lipase (LPL) using HepaRG (AID 2283515)
In short: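 Differentiated HepaRG cells, plated 48 h, then exposed 48 h in serum-free induction medium to 8 concentrations (top 100 uM, half-log steps) in 0.5% DMSO, duplicate. LPL mRNA measured by qRT-PCR, normalized to ACTB, GAPDH and POLR2A.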

[14] = read-out: MicroRNA 122 (MIR122), gene 406906; test: LTEA_HepaRG_MIR122: Life Technologies and Expression Analysis (LTEA) Assay for MicroRNA 122 (MIR122) using HepaRG (AID 2283516); further: the transcript read is the microRNA miR-122
In short: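 Differentiated human HepaRG cells were exposed 48 h in serum-free induction medium to eight half-log concentrations (top 100 uM, 0.5% DMSO). Transcript level was measured by TaqMan qRT-PCR, normalized to ACTB, GAPDH and POLR2A, and fitted bidirectionally versus DMSO.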

[15] = read-out: matrix metalloproteinase-10 (MMP10), MMP10 (gene 4319); test: LTEA_HepaRG_MMP10: Life Technologies and Expression Analysis (LTEA) Assay for matrix metalloproteinase-10 (MMP10) using HepaRG (AID 2283517)
In short: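 Differentiated HepaRG cells in serum-free induction medium exposed 48 h in duplicate to 8-point half-log series up to 100 uM in 0.5% DMSO. mRNA quantified by qRT-PCR, normalised to ACTB, GAPDH, POLR2A; bidirectional fit versus DMSO.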

[16] = read-out: MYC, MYC (gene 4609); test: LTEA_HepaRG_MYC: Life Technologies and Expression Analysis (LTEA) Assay for MYC using HepaRG (AID 2283518)
In short: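 Expression changes were scored by TaqMan qRT-PCR with ACTB, GAPDH and POLR2A normalization. Cultures in serum-free induction medium received duplicate 8-point concentration series, highest 100 uM, for 48 h; DMSO (0.5%) served as baseline.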

[17] = read-out: matrix metalloproteinase-3 (MMP3), MMP3 (gene 4314); test: LTEA_HepaRG_MMP3: Life Technologies and Expression Analysis (LTEA) Assay for matrix metalloproteinase-3 (MMP3) using HepaRG (AID 2283519)
In short: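 HepaRG cells (~100,000/well) in serum-free induction medium were dosed in duplicate for 48 h with an 8-point half-log series from 100 uM, 0.5% DMSO. MMP3 mRNA was quantified by Fluidigm TaqMan qRT-PCR, normalized to three housekeeping genes.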

[18] = read-out: Paternally Expressed 10 (PEG10), PEG10 (gene 23089); test: LTEA_HepaRG_PEG10: Life Technologies and Expression Analysis (LTEA) Assay for Paternally Expressed 10 (PEG10) using HepaRG (AID 2283520)
In short: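 Differentiated HepaRG cells, plated 48 h then switched to serum-free induction medium, were exposed in duplicate for 48 h to eight half-log concentrations topping at 100 uM in 0.5% DMSO. PEG10 mRNA was quantified by TaqMan qRT-PCR, normalised to ACTB, GAPDH and POLR2A.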

[19] = read-out: Insulin-like growth factor-binding protein 1 (IGFBP1), IGFBP1 (gene 3484); test: LTEA_HepaRG_IGFBP1: Life Technologies and Expression Analysis (LTEA) Assay for Insulin-like growth factor-binding protein 1 (IGFBP1) using HepaRG (AID 2283508)
In short: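 HepaRG, 48 h, 8 conc. (max 100 uM, half-log), duplicates, 0.5% DMSO. Readout: TaqMan qRT-PCR, ACTB/GAPDH/POLR2A normalisation. Fit: bidirectional vs DMSO.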

[20] = read-out: JUN Transcription Factor, JUN (gene 3725); test: LTEA_HepaRG_JUN: Life Technologies and Expression Analysis (LTEA) Assay for JUN Transcription Factor using HepaRG (AID 2283513)
In short: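 Differentiated HepaRG cells were exposed to chemicals for 48 h in serum-free induction medium, 8 concentrations from 100 uM in half-log steps, 0.5% DMSO vehicle, in duplicate. JUN mRNA was quantified by TaqMan qRT-PCR, normalized to ACTB, GAPDH, POLR2A.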

Measured: AC50

Chain of Hypoxia-inducible factor 1-alpha (Homo sapiens) (Q16665 whole entry, looked up): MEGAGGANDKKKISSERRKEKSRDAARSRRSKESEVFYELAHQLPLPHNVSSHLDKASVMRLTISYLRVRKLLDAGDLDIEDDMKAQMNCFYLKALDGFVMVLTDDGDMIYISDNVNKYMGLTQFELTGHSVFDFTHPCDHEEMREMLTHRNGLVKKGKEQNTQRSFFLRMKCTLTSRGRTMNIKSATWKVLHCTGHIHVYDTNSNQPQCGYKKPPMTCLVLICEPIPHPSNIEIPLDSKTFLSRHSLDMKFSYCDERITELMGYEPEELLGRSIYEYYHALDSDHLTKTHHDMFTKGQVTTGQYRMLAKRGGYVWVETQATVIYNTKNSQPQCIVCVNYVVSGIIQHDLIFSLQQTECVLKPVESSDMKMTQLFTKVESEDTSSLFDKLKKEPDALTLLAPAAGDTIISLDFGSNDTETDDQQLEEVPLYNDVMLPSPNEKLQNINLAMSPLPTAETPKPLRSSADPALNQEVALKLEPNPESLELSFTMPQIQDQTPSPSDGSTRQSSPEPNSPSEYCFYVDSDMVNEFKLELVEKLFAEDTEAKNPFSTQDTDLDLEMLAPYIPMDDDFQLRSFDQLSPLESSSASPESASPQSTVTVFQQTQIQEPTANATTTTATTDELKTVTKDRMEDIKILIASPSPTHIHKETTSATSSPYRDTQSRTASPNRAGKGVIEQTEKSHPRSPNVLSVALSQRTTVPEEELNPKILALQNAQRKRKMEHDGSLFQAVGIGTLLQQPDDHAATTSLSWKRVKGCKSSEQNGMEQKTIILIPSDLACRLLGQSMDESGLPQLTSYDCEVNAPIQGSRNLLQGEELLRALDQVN

CO/C=C(/C(=O)OC)c1ccccc1Oc1cc(Oc2ccccc2C#N)ncn1
inactive: [1] | [2] | [3] | [5] | [9] | [10]
active: [1] 83.1 µM | [2] 83.4 µM | [3] 86.1 µM | [4] 77.1 µM and 76.2 µM and 72.6 µM | [6] 79.8 µM and 62.8 µM and 74 µM | [7] 83.5 µM and 87.8 µM and 88.9 µM | [8] 81.4 µM and 80.9 µM and 82.8 µM | [11] 61.1 µM and 37.1 µM and 50 µM | [12] 80.8 µM and 75.3 µM and 71.2 µM | [13] 82.4 µM and 82.1 µM and 85.2 µM | [14] 72 µM and 83.7 µM and 74.3 µM | [15] 81 µM and 66.5 µM and 34.6 µM | [16] 77.8 µM and 90 µM and 90.3 µM | [17] 83.2 µM and 79.1 µM and 78.9 µM | [18] 27.9 µM and 26.6 µM and 17.5 µM

Oc1ccccc1-c1ccccc1
inactive: [1] | [2] | [3] | [4] | [5] | [6] | [7] | [19] | [8] | [9] | [10] | [11] | [12] | [14] | [15] | [16] | [18]

OC(c1ccc(Cl)cc1)(c1cncnc1)c1ccccc1Cl (stereo not given)
active: [4] 82 µM | [5] 62 µM | [6] 37.3 µM | [7] 74.3 µM | [19] 71.9 µM | [8] 73 µM | [10] 50 µM | [12] 85.7 µM | [13] 50 µM | [14] 73.2 µM | [15] 58.9 µM | [16] 80.4 µM | [18] 5.86 µM
inactive: [1] | [2] | [3] | [9] | [11] | [20]

CC1COC(Cn2cncn2)(c2ccc(Oc3ccc(Cl)cc3)cc2Cl)O1 (stereo not given)
active: [2] 87.2 µM | [3] 11.6 µM | [4] 11.7 µM | [6] 12.1 µM | [7] 26.2 µM | [8] 31.9 µM | [10] 33.1 µM | [11] 12.9 µM | [20] 62.4 µM | [12] 12 µM | [13] 12.4 µM | [14] 12.6 µM | [15] 30.8 µM | [16] 23.9 µM | [18] 59.1 µM
inactive: [1] | [5] | [9]

C=CCC1=C(C)C(OC(=O)C2C(C=C(C)C)C2(C)C)CC1=O (stereo not given)
inactive: [1] | [2] | [3] | [5] | [7] | [8] | [9] | [10] | [12] | [13] | [14] | [15] | [16]
active: [4] 82.1 µM and 80.4 µM and 87.9 µM | [6] 79.6 µM and 72 µM and 50 µM | [8] 50 µM and 74.3 µM | [11] 50 µM and 88.1 µM and 40.4 µM | [12] 84 µM | [14] 90.8 µM and 22.5 µM | [18] 68.4 µM and 79.7 µM and 28.2 µM
